Source: PubChem
In the library only some 8.1% were active in any assay of this set; here they are far more common.
KB-3-1 cytotox – kills parental KB-3-1 adenocarcinoma cells | Potency, µM (doses to about 46.1 µM), most hits filed as cytotoxic | KB-3-1 viability, CellTiter-Glo ATP luminescence, 72 h | AID 1347075 | hit rate 1.4% among 400,000; further: on the % scale 0 is the no-effect control and ±100 the full control effect; nearly all actives have a fitted effect of over 60% in size
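Here the drug-naive KB-3-1 line serves as comparator for MDR sub-line selectivity; cells received compound titrations, 72 h at 37 °C, then CellTiter-Glo readout.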
SW480 rereplic – induces DNA re-replication in SW480 colon adenocarcinoma cells. SW480 DNA re-replication, Hoechst DNA content imaging, 48 h. Potency, µM (highest dose often 46.1 µM), without a hit: at the highest dose re-replication activation, usual class: activators. hit rate 1.8% among 340,000. AID 624297; further: % of control where 0% means no effect; nearly all actives have a fitted effect of over 55% in size
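Image-based read-out: total Hoechst fluorescence of nuclei (405 nm excitation, 500-530 nm emission), with hits raising the fraction of high-intensity nuclei. SW480 colon cells incubated 48 hr with compounds at 37 C.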
ELG1 DNA repair – blocks ELG1-dependent DNA repair in HEK293T cells. HEK293T ELG1-luciferase reporter, luminescence, 16 h; DNA damage induced by 5-fluorouridine. Potency, µM (titrated, usually from 46.1 µM), for inactives: top-dose activity change, negative = inhibition, usual class: inhibitors. hit rate 2.3% among 330,000. AID 504467; further: on the % scale 0 is the no-effect control and ±100 the full control effect; nearly all actives have a fitted effect of over 55% in size
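In this reporter screen, reduction of luminescence relative to DMSO vehicle indicated activity. Compounds and 5-fluorouridine were added together to 2,000 cells per well, incubated for 16 hr at 37 °C, then developed with ONE-Glo.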
KB-V1 cytotox – KB-V1 MDR subline cytotoxicity; KB-V1 MDR cells viability, CellTiter-Glo, 72 h; Potency, µM (titrated, usually from 46.1 µM), actives largely listed as cytotoxic; hit rate 3.4% among 400,000; further: on the % scale 0 is the no-effect control and ±100 the full control effect; nearly all actives have a fitted effect of over 60% in size
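In this primary screen, KB-V1 cells overexpressing P-gp are incubated with library compounds (lowest to highest concentration) for 72 h at 37 degrees C before a luminescent ATP viability read.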
MCF10A rerep – DNA re-replication induction in MCF 10a cells | AID 624296 | Potency, µM (highest dose often 46.1 µM), inactives show top-dose activity, positive = re-replication, most hits filed as activators | hit rate 2.9% among 350,000 | MCF 10A DNA re-replication, Hoechst nuclear intensity, 48 h; further: % of control where 0% means no effect; nearly all actives have a fitted effect of over 50% in size
* = called active by the depositor; i = inactive; ? = inconclusive; nt = no result given; ! = not confirmed by another sample; [ ] = remark or other dose. The call rests on the fitted dose curve; in most records, active means well fitted curve in the direction sought with a large enough effect; inconclusive means small, poorly fitted or top-dose-only effect, or another doubt; inactive means no such curve, though single readings can be large; an effect the other way counts as inactive or inconclusive. Potency means the concentration at half of the fitted maximal effect.

SMILES	KB-3-1 cytotox	SW480 rereplic	ELG1 DNA repair	KB-V1 cytotox	MCF10A rerep
CC1=Nc2ccc(C)cc2/C1=C/c1c(N)n2oc(C)cc2nc1=O	?	2%	-10%	?	18µM*
O=C(Nc1ccc(F)cc1)c1nc(S(=O)(=O)Cc2ccccc2)ncc1Cl	5.2µM*	4%	?	?	6%
CC1(C(=O)NS(=O)(=O)C2CC2)CCCN(C(=O)c2cccnc2Oc2ccccc2)C1 (stereo not drawn)	i	nt	nt	i	nt
O=C(CSc1ccc(Cl)cc1)Nc1ccccc1N1CCN(C(=O)c2ccc(Cl)cc2)CC1	i	0%	23µM*	i	6%
O=C(CSC(=S)N1CCCCC1)Nc1nc(-c2ccccc2)c(-c2ccccc2)o1	i	12%	-11%	23µM*	6%
Cc1ccc(OCCC(=O)OCC(=O)Nc2ccccc2)cc1	i	?	-6%	i	?
CN(C)/N=C/C=C1\CCC/C(=C/c2cccs2)C1=O	i	?	?	?	23µM*
Cc1ccc2nc(N3C(=O)C(O)=C(C(=O)c4ccc(C)o4)C3c3cccc(O)c3)sc2c1 (stereo not drawn)	i	17%	22%	i	23µM*
COc1ccc(-c2noc(CSc3nc(N)cc(=O)[nH]3)n2)cc1	21µM*!	-5%	?	?	?
CCn1c([N+](=O)[O-])nc2c1c(=O)[nH]c(=O)n2C	?	8.2µM*	?	?	5.8µM*
N#C/C(=C\c1ccc(F)cc1)C(=O)NCC1CCCO1 (stereo not drawn)	i	nt	nt	?	nt
O=C(NCc1ccccn1)C1CC(c2ccc(Cl)c(Cl)c2)=NO1 (stereo not drawn)	?	16%	?	?	11µM*
Cc1ccc2c(c1)C1CN(C)CCC1N2Sc1ccccc1[N+](=O)[O-] (stereo not drawn)	i	?	-9%	i	?
CCN(CC)S(=O)(=O)c1cc(C(=O)Nc2ccc(Cl)cn2)ccc1C	i	-4%	?	9.2µM*	10%
CCOc1ccc(N(CC(=O)NC2CCCC2)C(=O)CCC(=O)Nc2nccs2)cc1	i	1%	2%	i	1%
CCOc1cc(N2CCCC2)ccc1[N+](=O)[O-]	i	7%	-17%	i	14%
Cc1sc(N/N=C/c2cccnc2)nc1-c1ccccc1	?	?	-4%	12µM*	?
O=C(NCCSCc1ccccc1Cl)C1CCN(S(=O)(=O)Cc2ccccc2)CC1	i	nt	nt	i	nt
CCCCCC(=O)Nc1nc2ccccc2[nH]1	23µM*	?	?	?	21%
Cc1ccc(NC(=O)CN2CCc3ccccc3C2)cc1S(=O)(=O)N1CCOCC1	i	8%	?	8.2µM*	-5%
c1ccc(CCc2nn3c(Cn4cnc5ccccc54)nnc3s2)cc1	?	0%	-17%	18µM*	0%
COc1cccc(OC2(C)CCN(Cc3cccn3-c3nccs3)C2)c1 (stereo not drawn)	i	nt	nt	?	nt
C[C@H]1c2cccc(O)c2C(=O)C2C(=O)C3(O)C(=O)C(C(N)=O)C(=O)[C@@H](N(C)C)[C@@H]3[C@@H](O)[C@@H]21 (stereo partly drawn)	i	6.3µM*	-3%	i	-4%
COc1cccc(-n2c(C)cc(/C=C3/C(=N)N4C(=NC3=O)SN=C4S(C)(=O)=O)c2C)c1	i	5%	?	i	16µM*
CN(C)CCNc1ncnc2c1ncn2[C@H]1CN(Cc2ccc(F)cc2)C[C@@H](CO)O1	8.2µM*	nt	nt	i	nt
SMILES	KB-3-1 cytotox	SW480 rereplic	ELG1 DNA repair	KB-V1 cytotox	MCF10A rerep
CSc1nsc2nc(=O)c(/C=C3\C(C)=Nc4ccc(C)cc43)c(N)n12	?	?	?	i	9.2µM*
CSc1ccc(C(=O)C2CCCN(C(=O)c3ccc4c(c3)no[n+]4[O-])C2)cc1 (stereo not drawn)	i	-3%	21%	?	18µM*
CCN(CC)S(=O)(=O)c1cccc(S(=O)(=O)c2cccc(S(=O)(=O)N(CC)CC)c2)c1	?	-4%	8.9µM*	i	?
COc1ccc(-c2nnc(SCC(=O)NCCc3ccccc3)nc2-c2ccc(OC)cc2)cc1	i	nt	nt	?	nt
C=CCNC(=O)c1ccccc1NC(=O)c1ccc(Cl)c(S(=O)(=O)Nc2cc(C)ccc2C)c1	i	-3%	?	21µM*	-2%
O=C(N/N=C/c1cccc(O)c1)c1cc(-c2ccc3c(c2)OCO3)n[nH]1	i	-9%	?	?	14%
CCOC(=O)C(C)Sc1nc(-c2ccccn2)ncc1OC (stereo not drawn)	i	0%	-11%	?	20%
COc1cc(/C=C2\SC(=S)N(CCCCC(=O)O)C2=O)ccc1OS(=O)(=O)c1ccc(C)cc1	i	86%	26%	i	?
Cc1ccc(C(=O)NC2CCCCC2)cc1S(=O)(=O)N1CCCC1	i	-3%	?	i	-3%
Cc1ccc(/C=C/C(=O)c2ccccc(=O)c2O)c(C)c1	16µM*	?	-27%	8.2µM*	?
Cc1ccc(C(=O)Nc2nnc(CC(=O)N/N=C/c3ccncc3)s2)cc1	i	21µM*	?	i	0%
Cc1ccc(-c2cccc(C(=O)NCCc3ccccc3)n2)c2ccccc12	i	?	16%	i	-3%
Cc1cccc(NC(=O)CC2C(=O)NC3CCCCC3N2C(=O)c2ccccc2Cl)c1 (stereo not drawn)	i	-8%	3%	i	1%
Cc1cccc(NS(=O)(=O)c2cc(C(=O)OC(C)C(=O)NCc3ccc4c(c3)OCO4)ccc2C)c1 (stereo not drawn)	i	15%	23µM*	15µM*	17%
CC(C)n1c(=O)c2ccccc2n1Cc1cn(-c2ccc(Cl)cc2)nn1	i	nt	nt	?	nt
COCCn1nnnc1C(c1cc2c(C)cc(C)cc2[nH]c1=O)N1CCCCCC1 (stereo not drawn)	i	21%	6%	i	-3%
CN(C)c1ccc(NS(=O)(=O)c2cc(Cl)ccc2Cl)cc1	?	?	18%	?	?
COc1ccc(-c2cc(C(=O)N3CCN(c4ccccc4)CC3)c3ccccc3n2)cc1OC	i	18%	16µM*	?	13µM*
COc1cc(C(C(=O)NC2CCCCC2)N(C(=O)Cc2c[nH]c3ccccc23)c2ccccc2C)cc(OC)c1OC (stereo not drawn)	i	1%	0%	i	17%
